Each structure is given as a SMILES string. About 83,000 compounds went through this panel and 20% of them were active in at least one assay; those are over-represented in the sample as a whole.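 Each cell line was grown in a 96-well plate and treated with one concentration of compound for 48 hours. Values below 10 were considered active.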 Activity calls are given as the source filed them.

The test has as its system SK-MEL-5 melanoma. Briefly: NCI-60 one-dose screen, 48 h (100 = growth as untreated, 0 = no growth, -100 = all killed). The conditions noted are these: 10 µM unless noted.
Regarding `CC(=O)Nc1nc(C(=O)N2N=C(C)/C(=C/c3cccs3)C2=O)cs1`, the growth is 109% (inactive).

Take `CN1C(=O)[C@H]2c3c1cccc3[C@@]13NC(=O)O[C@H]1[C@H](CCC3(C)C)C2(C)C`: the growth was 98.1% (inactive). For the compound `CC(=O)C1CCC(C)=CC1=O` (stereo not drawn), the growth is 108% (inactive). To `COc1cccc(-n2cc(-c3nc(Cl)c4ccccc4n3)nn2)c1` belongs 95.1% (inactive). Next, `Nc1c(C(=O)Nc2cccc(Cl)c2Cl)sc2nc3c(cc12)C(=O)CCC3`: 49.8% (inactive); `COc1cc(/C=C2\CCCC3=C2NC(C)=NC3c2cc(OC)c(OC)c(OC)c2)cc(OC)c1OC` (stereo not drawn): 19.1% (inactive). Next, `O=c1[nH]c(-c2cn(-c3ccc(Cl)cc3)nn2)nc2ccccc12`: 79% (inactive); `CC/C(=C(\c1ccc(O)cc1)c1ccc(OCCN(C)CCN(C)C(=O)CCC(=O)c2c(C)[nH]c(/C=C3\N=C(c4ccc[nH]4)C=C3OC)c2C)cc1)c1ccccc1`: 78.2% (inactive); `Cc1cc(Nc2nc(-c3ccncc3)nc3ccccc23)n[nH]1`: 89.1% (inactive). With `COc1cc(C2C=C(C)N=C3SC=CN32)cc(OC)c1OC` (stereo not drawn), the growth was 106% (inactive). To `COC1=CC(c2ccc[nH]2)=N/C1=C\c1[nH]c(C)c(C(=O)CCC(=O)Oc2ccc3c(c2)CCC2C3CC[C@]3(C)[C@@H](O)CC[C@@H]23)c1C` (stereo partly drawn) belongs -84.2% (active). To `Cc1ccc(Cn2c(-c3nonc3N)nc3ccccc32)cc1` belongs 76.2% (inactive); to `O=C(Nc1ccccc1)OCC1OCOC(COC(=O)Nc2ccccc2)C1OC(=O)Nc1ccccc1` (stereo not drawn), 67.8% (inactive).

For the origin of these results see PubChem BioAssay (NCI).
